Experimental findings from article PMC7862700, “An all-to-all approach to the identification of sequence-specific readers for epigenetic DNA modifications on cytosine” are described below.

What all share (assay): DAPPL (digital affinity profiling via proximity ligation, sequencing); 10 mM Tris-HCl pH 7.5, 50 mM NaCl, 1 mM DTT, 4% glycerol, room temperature, 30 min; GST-TFs on glutathione beads, 16-mer random dsDNA library, 0.1% formaldehyde crosslink after washing; high values mean tight binding
What all share (conditions): protein: recombinant; tags: N-terminal GST; dsDNA, one strand shown

One test deals with T1, FEV (Homo sapiens, UniProt Q99581 1-238).
T1 sequence: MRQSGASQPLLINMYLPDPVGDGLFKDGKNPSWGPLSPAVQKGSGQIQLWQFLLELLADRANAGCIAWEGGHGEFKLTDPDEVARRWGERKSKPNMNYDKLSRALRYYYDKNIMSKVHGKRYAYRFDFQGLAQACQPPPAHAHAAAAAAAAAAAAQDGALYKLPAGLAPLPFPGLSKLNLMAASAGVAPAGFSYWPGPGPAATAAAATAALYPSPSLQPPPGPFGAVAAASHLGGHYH
The method, boiled down:
(§1)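 In yeast, human transcription factors were expressed with a GST fusion, then pulled down on glutathione beads and given DNA barcodes. Pooled with a tag-only sample, they were exposed to 200 nmole of a 16-mer random double-stranded DNA library (Tris/NaCl/DTT/glycerol buffer, room temperature, 30 min), washed, crosslinked with 0.1% formaldehyde, proximity-ligated using BsaI/T4 ligase for 1 h at 37 °C, PCR-amplified and read on an Illumina NextSeq500. Each hexamer's frequency of reads for a factor, divided by the matching frequency for the tag-only sample, gives the binding signal.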

The next test has as its target ETV5 (Homo sapiens, UniProt P41161 1-510). The method, boiled down: as §1
For the next test, the target named is T2, SPIC (Homo sapiens, UniProt Q8N5J4 1-248).
T2 sequence: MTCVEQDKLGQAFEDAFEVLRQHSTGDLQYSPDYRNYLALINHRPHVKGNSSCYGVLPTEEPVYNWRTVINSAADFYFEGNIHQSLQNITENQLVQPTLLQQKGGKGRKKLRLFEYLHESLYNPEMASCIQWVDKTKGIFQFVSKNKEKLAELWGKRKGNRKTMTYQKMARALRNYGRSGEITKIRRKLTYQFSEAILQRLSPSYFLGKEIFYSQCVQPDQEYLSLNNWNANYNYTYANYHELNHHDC
Summed up: as §1

The target of the next test is ELF4 (Homo sapiens, UniProt Q99607 1-663). The method, boiled down:
as §1

The target in a further test is T3, ELK4 (Homo sapiens, UniProt P28324-2 1-405).
T3 sequence: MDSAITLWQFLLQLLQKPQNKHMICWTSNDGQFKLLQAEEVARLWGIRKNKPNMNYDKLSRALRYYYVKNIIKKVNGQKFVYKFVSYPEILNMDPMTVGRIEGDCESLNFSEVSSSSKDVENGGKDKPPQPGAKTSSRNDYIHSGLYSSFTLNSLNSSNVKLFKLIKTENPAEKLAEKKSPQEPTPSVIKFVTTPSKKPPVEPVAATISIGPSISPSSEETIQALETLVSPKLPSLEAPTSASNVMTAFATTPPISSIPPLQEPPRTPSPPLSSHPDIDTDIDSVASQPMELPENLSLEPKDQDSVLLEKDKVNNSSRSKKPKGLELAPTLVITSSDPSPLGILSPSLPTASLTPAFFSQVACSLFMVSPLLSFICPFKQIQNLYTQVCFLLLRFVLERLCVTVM
The method, boiled down:
as §1

Another test deals with T4, ETV2 (Homo sapiens, UniProt O00321 1-342).
T4 sequence: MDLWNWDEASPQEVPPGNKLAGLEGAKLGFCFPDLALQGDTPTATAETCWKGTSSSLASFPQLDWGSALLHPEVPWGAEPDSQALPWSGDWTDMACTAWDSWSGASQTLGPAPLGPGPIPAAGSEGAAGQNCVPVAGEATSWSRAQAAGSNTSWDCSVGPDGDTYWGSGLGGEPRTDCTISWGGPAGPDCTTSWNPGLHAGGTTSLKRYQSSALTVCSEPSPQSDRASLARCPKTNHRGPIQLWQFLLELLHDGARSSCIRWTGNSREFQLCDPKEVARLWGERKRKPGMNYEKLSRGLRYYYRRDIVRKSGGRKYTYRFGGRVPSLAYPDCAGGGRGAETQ
The method, boiled down: as §1

A further test has as its target T5, ELF3 (Homo sapiens, UniProt P78545 1-371).
T5 sequence: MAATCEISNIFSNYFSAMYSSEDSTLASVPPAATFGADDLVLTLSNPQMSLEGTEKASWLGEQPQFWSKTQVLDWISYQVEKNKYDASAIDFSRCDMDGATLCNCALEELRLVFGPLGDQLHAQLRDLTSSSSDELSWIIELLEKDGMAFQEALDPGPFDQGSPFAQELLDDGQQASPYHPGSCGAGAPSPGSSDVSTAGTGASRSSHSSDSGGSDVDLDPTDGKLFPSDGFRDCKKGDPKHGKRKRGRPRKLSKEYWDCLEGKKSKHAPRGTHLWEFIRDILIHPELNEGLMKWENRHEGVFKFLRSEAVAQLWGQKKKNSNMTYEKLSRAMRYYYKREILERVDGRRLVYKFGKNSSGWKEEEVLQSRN
The method, boiled down:
as §1

The next test deals with ETV1 (Homo sapiens, UniProt P50549 1-477). The method, boiled down:
as §1

Chain of ETV5 (P41161 whole entry): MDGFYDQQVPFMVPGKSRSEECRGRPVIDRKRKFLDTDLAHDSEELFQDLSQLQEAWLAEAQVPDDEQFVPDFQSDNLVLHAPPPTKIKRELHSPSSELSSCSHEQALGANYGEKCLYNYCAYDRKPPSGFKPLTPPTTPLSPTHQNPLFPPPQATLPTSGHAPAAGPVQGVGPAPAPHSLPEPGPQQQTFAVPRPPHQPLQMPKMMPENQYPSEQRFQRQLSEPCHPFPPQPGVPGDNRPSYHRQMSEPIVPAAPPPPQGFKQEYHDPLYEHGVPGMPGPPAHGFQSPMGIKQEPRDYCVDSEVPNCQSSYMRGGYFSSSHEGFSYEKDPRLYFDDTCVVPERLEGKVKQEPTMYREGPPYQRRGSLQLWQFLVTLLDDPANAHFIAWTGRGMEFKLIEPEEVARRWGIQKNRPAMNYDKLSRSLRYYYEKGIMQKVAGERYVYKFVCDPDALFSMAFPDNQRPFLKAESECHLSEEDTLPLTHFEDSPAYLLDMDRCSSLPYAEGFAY
Chain of ELF4 (Q99607 whole entry): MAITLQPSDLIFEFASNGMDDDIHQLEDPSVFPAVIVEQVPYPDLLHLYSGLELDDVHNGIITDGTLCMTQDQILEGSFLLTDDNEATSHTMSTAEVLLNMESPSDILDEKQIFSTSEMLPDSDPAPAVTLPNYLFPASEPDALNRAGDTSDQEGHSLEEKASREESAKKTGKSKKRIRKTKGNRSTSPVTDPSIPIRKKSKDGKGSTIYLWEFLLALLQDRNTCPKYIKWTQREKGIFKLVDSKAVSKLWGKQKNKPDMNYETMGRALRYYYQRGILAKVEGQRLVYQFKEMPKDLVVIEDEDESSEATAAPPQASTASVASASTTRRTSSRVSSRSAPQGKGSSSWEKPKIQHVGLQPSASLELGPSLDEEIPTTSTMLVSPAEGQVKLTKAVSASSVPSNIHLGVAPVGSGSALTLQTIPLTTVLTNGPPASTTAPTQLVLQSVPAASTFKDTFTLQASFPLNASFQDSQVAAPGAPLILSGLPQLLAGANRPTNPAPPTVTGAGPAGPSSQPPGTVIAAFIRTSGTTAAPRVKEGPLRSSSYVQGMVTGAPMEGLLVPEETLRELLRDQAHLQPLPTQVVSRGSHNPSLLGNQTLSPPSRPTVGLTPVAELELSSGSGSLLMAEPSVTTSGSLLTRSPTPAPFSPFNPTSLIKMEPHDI
Chain of ETV1 (P50549 whole entry): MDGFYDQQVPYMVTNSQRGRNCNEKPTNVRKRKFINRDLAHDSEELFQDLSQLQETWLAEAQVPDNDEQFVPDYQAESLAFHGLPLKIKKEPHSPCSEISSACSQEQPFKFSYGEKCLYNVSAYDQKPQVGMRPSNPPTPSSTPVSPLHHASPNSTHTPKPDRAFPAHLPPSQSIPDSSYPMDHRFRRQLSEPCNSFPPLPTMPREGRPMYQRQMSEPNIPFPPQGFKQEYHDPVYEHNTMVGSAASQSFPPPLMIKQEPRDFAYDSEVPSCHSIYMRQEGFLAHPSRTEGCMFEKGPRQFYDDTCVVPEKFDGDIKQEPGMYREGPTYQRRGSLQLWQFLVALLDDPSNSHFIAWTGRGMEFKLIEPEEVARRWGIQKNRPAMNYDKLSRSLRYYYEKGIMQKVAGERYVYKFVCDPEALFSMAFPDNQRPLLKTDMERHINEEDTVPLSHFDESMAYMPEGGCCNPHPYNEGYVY

With CGTAAC, the binding signal with FEV was 1.09 fold enrichment (6-mer frequency, TF over GST control); in the test with ETV5, 1.1 fold enrichment (6-mer frequency, TF over GST control); with SPIC it was 1.27 fold enrichment (6-mer frequency, TF over GST control); with ELF4, 1.23 fold enrichment (6-mer frequency, TF over GST control); with ELK4, 1.13 fold enrichment (6-mer frequency, TF over GST control); with ETV2 it was 1.12 fold enrichment (6-mer frequency, TF over GST control). In addition, the binding signal with ELF3 was 1.18 fold enrichment (6-mer frequency, TF over GST control); in the test with ETV1, 1.13 fold enrichment (6-mer frequency, TF over GST control).

GTATCA: the binding signal is 1.04 fold enrichment (6-mer frequency, TF over GST control) in the test with FEV; 1.01 fold enrichment (6-mer frequency, TF over GST control) with ETV5; 1.03 fold enrichment (6-mer frequency, TF over GST control) with SPIC; 1.05 fold enrichment (6-mer frequency, TF over GST control) with ELF4; 1.12 fold enrichment (6-mer frequency, TF over GST control) with ELK4; 1.12 fold enrichment (6-mer frequency, TF over GST control) in the test with ETV2. Further, the binding signal in the test with ELF3 was 1.17 fold enrichment (6-mer frequency, TF over GST control); with ETV1, 1.05 fold enrichment (6-mer frequency, TF over GST control).

As to ACTACA, the binding signal with FEV was 1.17 fold enrichment (6-mer frequency, TF over GST control); with ETV5 it was 1.24 fold enrichment (6-mer frequency, TF over GST control); in the test with SPIC, 1.06 fold enrichment (6-mer frequency, TF over GST control); with ELF4, 1.16 fold enrichment (6-mer frequency, TF over GST control); in the test with ELK4, 1.07 fold enrichment (6-mer frequency, TF over GST control); with ETV2, 1.11 fold enrichment (6-mer frequency, TF over GST control). In addition, the binding signal with ELF3 is 1.04 fold enrichment (6-mer frequency, TF over GST control); with ETV1 it was 1.22 fold enrichment (6-mer frequency, TF over GST control).

TGTCCG: the binding signal with FEV was 1.61 fold enrichment (6-mer frequency, TF over GST control); with ETV5, 1.61 fold enrichment (6-mer frequency, TF over GST control); in the test with SPIC it was 1.36 fold enrichment (6-mer frequency, TF over GST control); with ELF4, 1.41 fold enrichment (6-mer frequency, TF over GST control); in the test with ELK4 it was 1.32 fold enrichment (6-mer frequency, TF over GST control); with ETV2 it was 1.29 fold enrichment (6-mer frequency, TF over GST control). The binding signal in the test with ELF3 was 1.48 fold enrichment (6-mer frequency, TF over GST control); in the test with ETV1 it was 1.6 fold enrichment (6-mer frequency, TF over GST control).

As for GTTCAT, the binding signal with FEV is 1.1 fold enrichment (6-mer frequency, TF over GST control); in the test with ETV5 it was 1.16 fold enrichment (6-mer frequency, TF over GST control); with SPIC, 1.15 fold enrichment (6-mer frequency, TF over GST control); with ELF4, 1.18 fold enrichment (6-mer frequency, TF over GST control); in the test with ELK4, 1.2 fold enrichment (6-mer frequency, TF over GST control); with ETV2 it was 1.01 fold enrichment (6-mer frequency, TF over GST control). Further, the binding signal was 1.04 fold enrichment (6-mer frequency, TF over GST control) with ELF3 and 1.12 fold enrichment (6-mer frequency, TF over GST control) with ETV1.

In the case of GCACGC, the binding signal with FEV is 1.08 fold enrichment (6-mer frequency, TF over GST control); in the test with ETV5, 1.04 fold enrichment (6-mer frequency, TF over GST control); in the test with SPIC, 1.06 fold enrichment (6-mer frequency, TF over GST control); with ELF4 it was 1.11 fold enrichment (6-mer frequency, TF over GST control); with ELK4 it was 1.05 fold enrichment (6-mer frequency, TF over GST control); in the test with ETV2 it was 1.18 fold enrichment (6-mer frequency, TF over GST control). For the same sequence, the binding signal in the test with ELF3 is 1.13 fold enrichment (6-mer frequency, TF over GST control); in the test with ETV1, 1.16 fold enrichment (6-mer frequency, TF over GST control).

Turning to GTACAA, the binding signal is 1.11 fold enrichment (6-mer frequency, TF over GST control) with FEV; 1.08 fold enrichment (6-mer frequency, TF over GST control) in the test with ETV5; 1.12 fold enrichment (6-mer frequency, TF over GST control) with SPIC; 1.09 fold enrichment (6-mer frequency, TF over GST control) with ELF4; 1.18 fold enrichment (6-mer frequency, TF over GST control) with ELK4; 1.19 fold enrichment (6-mer frequency, TF over GST control) in the test with ETV2. Further, the binding signal with ELF3 was 1.08 fold enrichment (6-mer frequency, TF over GST control); with ETV1 it was 1.09 fold enrichment (6-mer frequency, TF over GST control).
